According to PubChem BioAssay (NCATS):
Inconclusive results are not listed. Active and inactive are the calls of the source. Unless noted, the call rests on the fitted dose curve; in most records, active means well fitted curve in the direction sought with a large enough effect; inconclusive means small, poorly fitted or top-dose-only effect, or another doubt; inactive means no such curve, though single readings can be large; an effect the other way counts as inactive or inconclusive.

Key:
[1] = AP1 Signaling Pathway (AID 357; active means well fitted curve in either direction with a large enough effect, not every such curve was filed as active;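 further: ME-180 reporter cells stimulated with EGF at its EC50 level; on the % scale 0 is the no-effect control and ±100 the full control effect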); settings: ME-180 AP-1-bla reporter, EGF-induced, beta-lactamase ratio, 5 h; at 7.69 µM (top of the series) unless noted
Procedure, shortened: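 Modulation of EGF-driven AP-1 transcription was assessed with a beta-lactamase reporter in ME-180 cells. Compound and EC50 EGF were co-incubated 5 hours at 37 °C before 2.5-hour CCF4 loading at room temperature and dual-emission reading.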

[2] = NFAT Signaling Pathway (AID 444; active means well fitted curve in either direction with a large enough effect, not every such curve was filed as active;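 further: carbachol stimulus at about its EC50 of 1 µM final; on the % scale 0 is the no-effect control and ±100 the full control effect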); settings: Jurkat NFAT-bla M1, carbachol, beta-lactamase ratio, 5 h; at 7.69 µM (top of the series) unless noted
Procedure, shortened: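 Jurkat cells with NFAT-driven β-lactamase reporter and co-expressed M1 receptor, stimulated with carbachol (final 1 uM, ~EC50), compound titration, 5 h at 37 °C. CCF4 loaded 1 h at RT; 460/530 nm ratio gave %activity and AC50.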

[3] = Stat Signaling Pathway (AID 446; active means well fitted curve in either direction with a large enough effect, not every such curve was filed as active;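 further: ME-180 cervical cancer cells given 40 pM IL-6 alongside compound; SIE-controlled beta-lactamase reporter measured as 460/530 nm FRET emission ratio; on the % scale 0 is the no-effect control and ±100 the full control effect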); settings: ME-180 (cervical carcinoma) SIE beta-lactamase reporter, IL-6 stimulated, 5 h; at 7.69 µM (top of the series) unless noted
Procedure, shortened: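 IL-6/STAT signaling read in ME-180 cells via an SIE beta-lactamase reporter. Stimulus was 40 pM IL-6 (its AC50) for 5 hrs, so both activation and inhibition register.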

[4] = biological target: Glucocorticoid receptor (Homo sapiens) (UniProt P04150); test: GR-GFP Redistribution (AID 450;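 active means compounds whose dose series gives a full or clear partial fitted curve of increased nuclear translocation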; further: potency means the concentration at half of the fitted maximal effect); settings: U2OS GR-GFP nuclear translocation, laser cytometry, 2 h
Glucocorticoid receptor (Homo sapiens), sequence (P04150 whole entry, looked up, the tested form may be a part): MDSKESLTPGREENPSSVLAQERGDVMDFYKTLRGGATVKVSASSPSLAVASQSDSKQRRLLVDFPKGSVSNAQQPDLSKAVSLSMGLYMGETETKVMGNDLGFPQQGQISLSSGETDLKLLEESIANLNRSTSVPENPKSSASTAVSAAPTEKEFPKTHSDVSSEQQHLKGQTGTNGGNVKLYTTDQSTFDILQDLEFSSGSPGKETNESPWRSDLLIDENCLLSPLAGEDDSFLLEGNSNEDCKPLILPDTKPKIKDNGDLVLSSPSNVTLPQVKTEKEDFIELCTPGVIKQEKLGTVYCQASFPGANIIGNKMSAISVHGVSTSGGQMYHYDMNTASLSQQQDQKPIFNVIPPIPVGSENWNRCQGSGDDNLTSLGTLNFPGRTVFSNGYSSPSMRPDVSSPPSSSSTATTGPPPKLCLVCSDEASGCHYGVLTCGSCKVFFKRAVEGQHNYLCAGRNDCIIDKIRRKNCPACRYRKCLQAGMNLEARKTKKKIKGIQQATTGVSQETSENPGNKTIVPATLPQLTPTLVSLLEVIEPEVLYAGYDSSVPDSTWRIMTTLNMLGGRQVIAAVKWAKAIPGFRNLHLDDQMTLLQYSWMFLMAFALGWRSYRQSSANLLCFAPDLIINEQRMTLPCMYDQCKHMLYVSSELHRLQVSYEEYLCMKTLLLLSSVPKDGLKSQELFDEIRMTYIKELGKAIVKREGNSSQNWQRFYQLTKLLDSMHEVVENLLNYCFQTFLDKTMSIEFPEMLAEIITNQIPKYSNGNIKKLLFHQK

[5] = biological target: Glucocorticoid receptor (Homo sapiens) (UniProt P04150); test: GR-EFC Redistribution (AID 451; calls by dose curve; further: potency means the concentration at half of the fitted maximal effect); settings: CHO-K1 GR-EFC translocation, beta-gal luminescence, 2 h
Procedure, shortened: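 CHO-K1 cells expressing nuclear EA and GR-ED fragments of b-gal; compounds titrated up to 46 uM final, 2 h at 37 C. GR nuclear translocation read as complemented b-gal luminescence after 1 h RT detection.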

[6] = biological target: 3',5'-cyclic-AMP phosphodiesterase 4B (Homo sapiens) (UniProt Q07343); test: qHTS Assay for Inhibitors of PDE-IV (AID 607; active means well fitted activation curve with a large enough effect in the main read-out, with a control signal flat, not every such curve was filed as active; further: % of control where 0% means no effect); settings: HEK293 ACTOne CNG channel cells, membrane potential fluorescence; series mostly up to 22.9 µM
Procedure, shortened: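 Live HEK293 cells with a modified cyclic nucleotide-gated (CNG) channel report intracellular cAMP via membrane-potential dye fluorescence (ex 535/em 590 nm). Endogenous PDE-IV was targeted. Compounds were tested at up to 22.9 uM final; RO 20-1724 100 uM served as control.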

[7] = biological target: Guanine nucleotide-binding protein G(i) subunit alpha-1 (Homo sapiens) (UniProt P63096); test: qHTS Assay for Inhibitors of RGS12 GoLoco Motif Activity (Green Fluorophore) (AID 879); settings: Galphai1/FITC-RGS12 GoLoco peptide, fluorescence polarization; series mostly up to 57.1 µM;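 further: 0% = labeled peptide with Gαi1 and full inhibition = labeled peptide alone without protein; negative values mean loss of peptide binding seen as reduced polarization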
Guanine nucleotide-binding protein G(i) subunit alpha-1 (Homo sapiens), sequence (P63096 whole entry, looked up): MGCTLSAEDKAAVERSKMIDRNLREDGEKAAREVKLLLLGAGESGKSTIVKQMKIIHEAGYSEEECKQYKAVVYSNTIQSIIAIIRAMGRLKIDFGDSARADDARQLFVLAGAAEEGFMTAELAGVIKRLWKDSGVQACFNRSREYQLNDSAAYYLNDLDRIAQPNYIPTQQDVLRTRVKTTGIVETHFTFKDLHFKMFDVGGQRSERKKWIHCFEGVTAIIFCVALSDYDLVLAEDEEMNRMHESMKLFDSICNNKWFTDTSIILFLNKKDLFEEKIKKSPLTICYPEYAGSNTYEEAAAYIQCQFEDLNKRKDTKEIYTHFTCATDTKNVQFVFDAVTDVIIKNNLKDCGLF
Procedure, shortened: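 Fluorescence polarization assay: 50 nM Gαi1 with 10 nM FITC-labeled RGS12 GoLoco peptide in 10 mM Tris pH 7.5, 150 mM NaCl, 0.1 mM GDP, 0.05% NP40, 10 min at room temperature with compound.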

[8] = qHTS Assay for Identification of Small Molecule Agonists for Thrombopoietin (TPO) Signaling Pathway (AID 917); settings: TPO signaling pathway reporter cells, agonist qHTS, stimulated with TPO at its EC50; series mostly up to 38.5 µM; further: on the % scale 0 is the no-effect control and ±100 the full control effect
Procedure, shortened: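 Murine Ba/F3 cells stably expressing human TPO receptor and a Glycoprotein IIb promoter–luciferase reporter were IL-3-starved overnight, then treated with compounds plus TPO (26 pM final, its EC50) for 24 hrs at 37 C; luminescence was read.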

[9] = biological target: Muscarinic acetylcholine receptor M1 (Rattus norvegicus) (UniProt P08482); test: qHTS Assay for Antagonists of Acetylcholine Muscarinic M1 Receptor: Kinetic Measurement of Intracellular Calcium Response (AID 943); settings: M1-expressing cells, kinetic intracellular calcium fluorescence; series mostly up to 35.3 µM; further: nearly all actives have a fitted effect of over 75% in size
Muscarinic acetylcholine receptor M1 (Rattus norvegicus), sequence (P08482 whole entry, looked up): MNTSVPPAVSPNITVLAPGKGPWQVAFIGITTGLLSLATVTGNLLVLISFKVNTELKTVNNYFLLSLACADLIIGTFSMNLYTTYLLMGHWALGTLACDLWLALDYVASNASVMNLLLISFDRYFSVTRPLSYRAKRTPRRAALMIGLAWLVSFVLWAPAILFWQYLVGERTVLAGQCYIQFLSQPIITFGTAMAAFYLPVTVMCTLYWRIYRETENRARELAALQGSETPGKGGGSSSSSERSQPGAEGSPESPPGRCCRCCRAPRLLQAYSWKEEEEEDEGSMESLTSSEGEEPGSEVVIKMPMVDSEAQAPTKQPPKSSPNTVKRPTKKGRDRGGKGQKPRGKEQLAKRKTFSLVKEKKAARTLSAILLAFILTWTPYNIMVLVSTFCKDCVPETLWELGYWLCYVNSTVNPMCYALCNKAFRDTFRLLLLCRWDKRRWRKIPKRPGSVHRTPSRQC
Procedure, shortened: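 CHO cells expressing rat M1 receptor, Fluo-4 loaded, preincubated 10 min with compound, then stimulated with EC80 carbachol (100 nM final). Kinetic calcium fluorescence over 4 min; response taken as peak over basal signal.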

[10] = biological target: Muscarinic acetylcholine receptor M1 (Rattus norvegicus) (UniProt P08482); test: qHTS Assay for Antagonists of Acetylcholine Muscarinic M1 Receptor: Measurement of IP-One Response (AID 944); settings: CHO-M1 cells, IP-One HTRF, antagonist mode; series mostly up to 46.1 µM; further: nearly all actives have a fitted effect of over 75% in size
Procedure, shortened: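 CHO cells stably expressing rat M1, pretreated 10 min with compound, then stimulated 30 min with carbachol at EC80 (200 nM) in LiCl-containing buffer pH 7.4; IP1 accumulation read by HTRF competition (665/620 nm).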

[11] = biological target: Pyruvate kinase (Leishmania mexicana) (UniProt Q27686); test: qHTS Validation Assay for Inhibitors of Leishmania Mexicana Pyruvate Kinase (AID 945);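 further: 0% = DMSO only neutral control wells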; settings: purified L. mexicana pyruvate kinase, enzyme activity, E451W mutant enzyme; series mostly up to 57.5 µM
Procedure, shortened: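 Eight-point qHTS titrations in triplicate, data normalized to DMSO neutral control. Reaction: 0.2 nM LmPYK E451W mutant, 0.5 mM PEP, 0.1 mM ADP, 7 mM MgCl2, pH 7.2, one hour at room temperature; luminescent ATP detection.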

[12] = biological target: Pyruvate kinase PKM (Homo sapiens) (UniProt P14618); test: qHTS Assay for Activators of Human Muscle Pyruvate Kinase (AID 954; active means well fitted curve in the direction sought with a large enough effect, not every such curve was filed as active;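 further: 0% = uninhibited enzyme and -100% = no enzyme or full thiadiazolimine inhibition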); settings: purified human muscle pyruvate kinase, luciferase-coupled luminescence, 1 h; series mostly up to 57.5 µM
Procedure, shortened: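 Enzyme was run at intermediate activity so both inhibitors and activators could be detected. ATP formed from ADP and PEP by 0.1 nM human PKM2 during a 1 h room-temperature incubation was quantified by coupled luciferase luminescence.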

[13] = biological target: Alpha-galactosidase A (Homo sapiens) (UniProt P06280); test: Counterscreen for Glucocerebrosidase Inhibitors: qHTS Assay for Human alpha-Galactosidase at pH 4.5 (AID 992); settings: purified enzyme, fluorogenic substrate; series mostly up to 76.9 µM; further: 0% is about no effect
Alpha-galactosidase A (Homo sapiens), sequence (P06280 whole entry, looked up): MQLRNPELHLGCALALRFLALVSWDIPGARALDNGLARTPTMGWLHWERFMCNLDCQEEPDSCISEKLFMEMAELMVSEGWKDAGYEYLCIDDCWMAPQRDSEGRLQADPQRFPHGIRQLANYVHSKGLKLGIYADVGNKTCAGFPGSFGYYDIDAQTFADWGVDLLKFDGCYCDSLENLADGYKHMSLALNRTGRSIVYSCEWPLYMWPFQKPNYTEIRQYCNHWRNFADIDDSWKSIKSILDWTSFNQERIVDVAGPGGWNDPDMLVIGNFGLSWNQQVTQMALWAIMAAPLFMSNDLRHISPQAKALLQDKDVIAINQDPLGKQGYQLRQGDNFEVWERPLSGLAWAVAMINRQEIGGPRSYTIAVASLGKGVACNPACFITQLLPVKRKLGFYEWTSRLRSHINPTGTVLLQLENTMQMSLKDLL
Procedure, shortened: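 Read-out is 4-methylumbelliferone fluorescence (365 nm excitation, 440 nm emission) after a pH 10 NaOH/glycine stop. Reactions held 2 nM enzyme and 80 uM substrate at pH 4.5 for 20 min at room temperature.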

[14] = biological target: alpha-glucosidase (Oryza sativa, rice) (UniProt Q653V4); test: Counterscreen for Glucocerebrosidase Inhibitors: qHTS Assay for Rice alpha-Glucosidase at pH 5.0 (AID 997); settings: rice alpha-glucosidase enzyme activity; series mostly up to 76.9 µM;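 further: 0% = full activity with enzyme and -100% = basal without enzyme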
Procedure, shortened: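 Rice alpha-glucosidase (4 nM final) with 400 uM 4-methylumbelliferyl-alpha-D-glucopyranoside in citrate buffer pH 5.0, 20 min at room temperature, stopped at pH 10; fluorescence 365/440 nm, compounds 0.7 nM–77 uM, AC50 from Hill fits.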

[15] = biological target: DNA repair nuclease/redox regulator APEX1 (Homo sapiens) (UniProt P27695); test: qHTS Validation Assay for Inhibitors of the Human Apurinic/apyrimidinic Endonuclease 1 (APE1) (AID 1705); settings: purified APE1 endonuclease activity, fluorescence, titration; series mostly up to 57.1 µM
DNA repair nuclease/redox regulator APEX1 (Homo sapiens), sequence (P27695 whole entry, looked up): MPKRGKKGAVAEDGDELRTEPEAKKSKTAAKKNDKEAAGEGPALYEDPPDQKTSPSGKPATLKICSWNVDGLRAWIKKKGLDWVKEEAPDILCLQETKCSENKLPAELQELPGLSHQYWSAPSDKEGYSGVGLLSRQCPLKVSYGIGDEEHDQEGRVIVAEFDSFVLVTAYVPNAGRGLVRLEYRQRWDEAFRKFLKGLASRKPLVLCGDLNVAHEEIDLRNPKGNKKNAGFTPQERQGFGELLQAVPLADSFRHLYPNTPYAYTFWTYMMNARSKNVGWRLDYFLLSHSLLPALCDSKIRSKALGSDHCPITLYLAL
Procedure, shortened: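 Human APE1 was preincubated with compound for 15 min at room temperature, then 50 nM (final) THF-abasic double-stranded DNA substrate bearing 5'-TAMRA and 3'-BHQ-2 was added. Incision-driven fluorescence rise (ex 525/em 598 nm) was read kinetically.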

[16] = Counterscreen for APE1 Inhibitors: Fluorescent Dye Displacement Validation Assay (AID 1707); settings: fluorescent dye displacement from DNA; series mostly up to 57.1 µM;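 further: plate controls were ThO with dsDNA and no compound for no effect and ThO without dsDNA for full effect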
Procedure, shortened: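 ThO 250 nM + dsDNA 50 nM (THF abasic site, 5'-TAMRA), Tris-HCl pH7.5/50mM NaCl/2 mM MgCl2/0.01% Tween-20; compounds pin-transferred; ex 480/em 540 nm endpoint. Neutral = no compound; no-DNA ThO wells = negative control.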

[17] = qHTS for differential inhibitors of proliferation of Plasmodium falciparum line D10 (AID 1877); settings: series mostly up to 28.7 µM;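 further: parasites grown with compound for 72 h before DNA staining; plate controls were vehicle wells for no effect and reference inhibitor wells for full effect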
[18] = biological target: Ferritin light chain (Equus caballus) (UniProt P02791); test: qHTS Validation Assay for Identification of Novel General Anesthetics (AID 2323); settings: horse apoferritin, anesthetic-site fluorescent probe displacement; series mostly up to 76.9 µM; further: on the % scale 0 is the no-effect control and ±100 the full control effect
Procedure, shortened: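 Competitive displacement of profluorescent 1-aminoanthracene (1-AMA, 50% saturated solution in PBS) from 10 uM horse-spleen apoferritin. Compounds incubated 10 min at room temperature; fluorescence read at 380 nm excitation/535 nm emission, normalized to free 1-AMA and complex, fitted with four-parameter Hill equation.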

[19] = biological target: ATP-dependent DNA helicase Q1 (Homo sapiens) (UniProt P46063); test: qHTS Validation Assay for Inhibitors of RecQ-Like Dna Helicase 1 (RECQ1) (AID 2353); settings: recombinant RECQ1 helicase DNA unwinding assay; series mostly up to 25.6 µM;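 further: plate controls were DMSO vehicle for no effect and enzyme-free control for full effect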
ATP-dependent DNA helicase Q1 (Homo sapiens), sequence (P46063 whole entry, looked up): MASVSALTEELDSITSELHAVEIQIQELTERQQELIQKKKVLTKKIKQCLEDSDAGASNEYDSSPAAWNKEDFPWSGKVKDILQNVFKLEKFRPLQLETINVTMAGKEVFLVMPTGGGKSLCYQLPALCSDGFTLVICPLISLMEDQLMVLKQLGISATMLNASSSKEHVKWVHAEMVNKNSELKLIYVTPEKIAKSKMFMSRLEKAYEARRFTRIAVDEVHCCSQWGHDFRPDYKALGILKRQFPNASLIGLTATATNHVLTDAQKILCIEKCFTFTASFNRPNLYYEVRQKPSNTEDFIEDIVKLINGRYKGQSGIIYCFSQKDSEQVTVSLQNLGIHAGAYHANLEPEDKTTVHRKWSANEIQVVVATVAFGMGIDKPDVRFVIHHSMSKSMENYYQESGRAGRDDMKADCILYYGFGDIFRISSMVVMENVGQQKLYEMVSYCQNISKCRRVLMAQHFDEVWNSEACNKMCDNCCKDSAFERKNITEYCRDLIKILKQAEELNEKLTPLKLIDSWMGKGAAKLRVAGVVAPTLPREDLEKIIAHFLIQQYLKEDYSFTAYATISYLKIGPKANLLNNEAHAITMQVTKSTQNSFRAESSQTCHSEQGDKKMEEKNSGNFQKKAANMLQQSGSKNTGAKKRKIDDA
Procedure, shortened: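 50 nM RECQ1T1 preincubated 15 min with compound in Tris pH 8.0 buffer with MgCl2, DTT, Tween-20 and 2.5 ug/ml poly(dI-dC); started with 200 nM TAMRA/BHQ-2 forked duplex and 2 mM ATP. Unwinding read as fluorescence (525/598 nm), two reads 2 h apart.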

[20] = Validation screen for small molecules that induce DNA re-replication in MCF 10A normal breast cells (AID 463097); settings: MCF 10A cells, DNA re-replication phenotype imaging; series mostly up to 46.1 µM; further: 0% is about no effect; nearly all actives have a fitted effect of over 60% in size
Procedure, shortened: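 Readout: Hoechst nuclear fluorescence intensity, 405 ex / 500-530 em, by scanning plate imager; re-replication scored as increase in nuclei with elevated DNA content. Cells exposed to compound 48 hr, 37 C, 5% CO2 beforehand.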

[21] = Quantitative high throughput screen for delayed death inhibitors of the malarial parasite plastid, 48 hour incubation (AID 488752); settings: Plasmodium falciparum growth; series mostly up to 28.7 µM; further: on the % scale 0 is the no-effect control and ±100 the full control effect; nearly all actives have a fitted effect of over 65% in size
Procedure, shortened: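 Erythrocytes infected with firefly luciferase-expressing P. falciparum (2% hematocrit, 0.1% parasitemia) cultured with compound for 48 h at 37 C, 5% CO2, in RPMI 1640/0.5% Albumax. Growth inhibition read as loss of luminescence.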

[22] = biological target: Transient receptor potential cation channel subfamily V member 1 (Homo sapiens) (UniProt Q8NER1); test: HTS Assay for Compounds that Act as Enhancers of the Vanilloid Receptor 1 (AID 488979); settings: TRPV1-expressing cells, enhancer of channel activity, stimulated with capsaicin at EC20; series mostly up to 41.7 µM; further: 0% is about no effect
Transient receptor potential cation channel subfamily V member 1 (Homo sapiens), sequence (Q8NER1 whole entry, looked up): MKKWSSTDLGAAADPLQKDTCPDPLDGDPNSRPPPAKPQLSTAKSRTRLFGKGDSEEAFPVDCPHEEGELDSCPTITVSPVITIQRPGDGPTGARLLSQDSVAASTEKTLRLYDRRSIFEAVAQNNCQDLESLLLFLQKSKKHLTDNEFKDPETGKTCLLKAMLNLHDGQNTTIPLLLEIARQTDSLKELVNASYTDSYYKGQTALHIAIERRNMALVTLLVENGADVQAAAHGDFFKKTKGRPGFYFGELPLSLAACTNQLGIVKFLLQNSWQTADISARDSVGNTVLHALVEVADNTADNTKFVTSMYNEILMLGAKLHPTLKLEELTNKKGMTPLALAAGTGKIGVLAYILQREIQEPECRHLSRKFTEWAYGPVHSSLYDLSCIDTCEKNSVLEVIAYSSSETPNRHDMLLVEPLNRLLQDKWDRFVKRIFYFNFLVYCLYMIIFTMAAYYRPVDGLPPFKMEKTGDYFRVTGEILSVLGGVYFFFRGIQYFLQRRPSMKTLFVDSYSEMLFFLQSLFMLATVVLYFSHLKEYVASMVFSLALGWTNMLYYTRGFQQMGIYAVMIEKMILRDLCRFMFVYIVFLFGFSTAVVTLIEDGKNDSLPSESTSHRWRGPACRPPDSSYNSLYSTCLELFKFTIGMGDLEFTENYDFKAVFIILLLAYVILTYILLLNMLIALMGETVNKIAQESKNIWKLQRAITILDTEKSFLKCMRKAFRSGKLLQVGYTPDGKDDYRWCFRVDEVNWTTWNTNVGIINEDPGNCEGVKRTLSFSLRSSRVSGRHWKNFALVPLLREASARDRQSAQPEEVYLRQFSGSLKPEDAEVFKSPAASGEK
Procedure, shortened: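 TRPV1 cells loaded with Fluo-8 calcium dye; compound added and Ca2+ signal (ex 480/em 520 nm) followed 3 min, then capsaicin at EC20 added and read 2 more min to detect enhancement.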

[23] = biological target: Thyrotropin receptor (Homo sapiens) (UniProt P16473); test: qHTS Assay for Antagonists of the Thyroid Stimulating Hormone Receptor (AID 488980); settings: TSHR-expressing cells, cAMP antagonist read-out; series mostly up to 57.5 µM; further: 0% is about no effect
Thyrotropin receptor (Homo sapiens), sequence (P16473 whole entry, looked up): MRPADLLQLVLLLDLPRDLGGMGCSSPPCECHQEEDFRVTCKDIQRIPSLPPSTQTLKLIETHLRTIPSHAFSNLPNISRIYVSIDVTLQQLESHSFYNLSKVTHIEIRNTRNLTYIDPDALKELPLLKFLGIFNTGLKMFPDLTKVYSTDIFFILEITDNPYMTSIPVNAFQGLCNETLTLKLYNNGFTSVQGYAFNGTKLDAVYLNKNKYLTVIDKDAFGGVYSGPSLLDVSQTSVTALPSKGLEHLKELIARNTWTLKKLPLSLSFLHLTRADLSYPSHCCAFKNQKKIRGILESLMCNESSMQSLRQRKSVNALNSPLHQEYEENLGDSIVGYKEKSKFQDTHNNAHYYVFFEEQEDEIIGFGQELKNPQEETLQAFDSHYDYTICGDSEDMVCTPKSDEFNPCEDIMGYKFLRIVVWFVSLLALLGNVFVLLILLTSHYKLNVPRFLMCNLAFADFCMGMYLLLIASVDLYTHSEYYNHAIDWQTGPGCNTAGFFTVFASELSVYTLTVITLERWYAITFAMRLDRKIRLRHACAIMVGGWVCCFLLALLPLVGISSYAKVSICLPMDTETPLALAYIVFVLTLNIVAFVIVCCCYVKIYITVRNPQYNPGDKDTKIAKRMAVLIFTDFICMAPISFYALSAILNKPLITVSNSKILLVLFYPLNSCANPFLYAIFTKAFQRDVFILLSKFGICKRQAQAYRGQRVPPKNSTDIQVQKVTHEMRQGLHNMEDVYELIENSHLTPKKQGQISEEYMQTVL
Procedure, shortened: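 HEK293 cells transfected with human TSHR, suspended in HEPES-buffered HBSS with 70 uM RO 20-1724, were treated with compounds plus TSH at EC80 (4 nM final). cAMP was measured by competitive HTRF (cryptate anti-cAMP antibody, cAMP-d2 acceptor).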

[24] = biological target: Thyrotropin-releasing hormone receptor (Homo sapiens) (UniProt P34981); test: qHTS for Small Molecule Agonists and Allosteric Enhancers of Human TRH Receptor: Validation Screen for Agonists (AID 493127;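 active means calcium activation more than 3 SD above the typical response in the agonist read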; further: 0% is about no effect); settings: TRH receptor agonist cell assay; at 2 µM; stronger effect = higher value
Procedure, shortened: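 TRHR cells loaded with fluo-8 calcium dye; FDSS kinetic fluorescence (Ex 480/Em 530) read at 1 s/cycle after 23 nL compound addition. Agonist-mode calcium response recorded before the 10 nM TRH (EC20) addition.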

[25] = biological target: Galactokinase (Homo sapiens) (UniProt P51570); test: qHTS Validation Assay for Inhibitors of Human Galactokinase (GALK) (AID 493189); settings: purified human GALK enzyme activity, qHTS 7-point titration; series mostly up to 57.5 µM; further: 0% is about no effect
Galactokinase (Homo sapiens), sequence (P51570 whole entry, looked up): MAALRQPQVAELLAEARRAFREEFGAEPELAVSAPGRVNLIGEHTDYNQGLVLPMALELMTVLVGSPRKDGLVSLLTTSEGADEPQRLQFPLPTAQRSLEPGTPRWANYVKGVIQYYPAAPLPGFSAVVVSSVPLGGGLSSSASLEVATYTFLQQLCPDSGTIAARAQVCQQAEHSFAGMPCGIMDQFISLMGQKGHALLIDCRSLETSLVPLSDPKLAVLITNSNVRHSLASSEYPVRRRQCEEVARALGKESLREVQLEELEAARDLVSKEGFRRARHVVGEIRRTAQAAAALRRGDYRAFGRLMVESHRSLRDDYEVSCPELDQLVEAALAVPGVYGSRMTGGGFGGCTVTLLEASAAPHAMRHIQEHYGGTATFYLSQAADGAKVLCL
Procedure, shortened: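 GALK (5 nM) with 35 uM ATP and 100 uM galactose in HEPES pH8.0, MgCl2, NaCl, DTT, BSA; 1 h at room temperature. Residual ATP read by Kinase-Glo Plus luminescence after 10 min.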

[26] = Validation screen for small molecules that induce DNA re-replication in SW480 colon adenocarcinoma cells (AID 504364); settings: DNA re-replication phenotype (high-content imaging); series mostly up to 46.1 µM; further: 0% is about no effect
Procedure, shortened: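 SW480 cells (250/well) exposed 48 h at 37 C, 5% CO2, then Hoechst-stained 40 min. Nuclear DNA content imaged by fluorescence scanning (405 nm excitation, 500-530 nm emission); re-replication scored as increased nuclei with elevated intensity.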

COc1ccc2c(c1)c(CC(=O)O)c(C)n2Cc1ccc(F)cc1
inactive: activity change, negative = inhibition [1] 1.56% [at 38 µM] | activity change, negative = inhibition [2] 6.06% [at 38 µM] | activity, negative = inhibition [3] 11.9% [at 38 µM] | Potency [4] > 46 µM | Potency [5] > 46 µM | Potency [6] | outcome [7] | outcome [8] | Potency [9] | Potency [10] | Potency [11] | outcome [12] | outcome [13] | outcome [14] | Potency [15] | Potency [16] | Potency [17] | outcome [18] | Potency [19] | outcome [20] | Potency [21] | outcome [22] | outcome [23] | activation [24] 1.38% | outcome [25] | outcome [26]
